From PubChem BioAssay AID1259415 (National Center for Advancing Translational Sciences (NCATS), 2018)
Hit rate of the full screen: of about 410,000 compounds, about 18,000 (4.4%) were called active. Not shown: some 7% with an inconclusive outcome. This excerpt belongs to a sample that is enriched for actives. Unmarked numbers belong to inactive results. Rule as the data show it: active = activity change below about -60%; inconclusive = no clear call, values can overlap the other calls; inactive = above about -39%.

assay: qHTS Assay for inhibitors of the human cytomegalovirus (HCMV); settings: HFF cells, HCMV-luciferase reporter, 72 h; at 57.5 µM; hits give low values
Method in brief: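 Human foreskin fibroblasts infected with luciferase-reporter HCMV at MOI 1 PFU/cell, compounds at two doses. Luciferase measured 72 h post infection; normalized to buffer-only basal and Salinomycin (10uM) controls.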
% is scaled to controls: 0 for no effect and ±100 for the full control effect.

| SMILES | activity change, negative = inhibition |
| --- | --- |
| COc1ccc(-c2cc(-c3ccc(F)cc3)nc3c2COc2ccccc2-3)cc1 | -6.64% |
| COc1ccc2[nH]c3c(C)c4cc[n+](C)cc4c(C)c3c2c1 | -97.6% (active) |
| Cn1c(=O)c2c(nc(SCC(=O)Nc3ccc(F)cc3)n2Cc2ccccc2)n(C)c1=O | 5.41% |
| O=C1CC(c2ccc(F)cc2F)c2cc3c(cc2N1)OCO3 (stereo not drawn) | -1.6% |
| COc1ccc(CC(=O)N2CC(=O)Nc3ccc(Br)cc3C2c2ccc(F)cc2)cc1OC (stereo not drawn) | -3.53% |
| Cc1ccc(-c2cc(N)n(Cc3cccc(Cl)c3)n2)cc1 | -21.8% |
| Cc1oc(-c2ccccc2)nc1Cn1c(SCc2cccc(C(F)(F)F)c2)nc2cccnc21 | -23.2% |
| CC1(C)C(=O)CCC2(C)C1=CCC1C2C(=O)CC2(C)C1CCC2(O)C(=O)CO (stereo not drawn) | -4.43% |
| CC(C)(C)c1ccc(C(CC(=O)O)NS(=O)(=O)Cc2ccccc2)cc1 (stereo not drawn) | 30.5% |
| O=C(CN1CCN(S(=O)(=O)/C=C/c2ccccc2)CC1)NC(=O)NCc1ccco1 | 61.6% |
| COC(=O)[C@@H]1[C@@H](CO)[C@@H]2Cn3c(cccc3=O)[C@H]1N2CC1CCCC1 | 13.6% |
| COc1cc(C(=O)Nc2cc(C(F)(F)F)ccc2-n2cncn2)cc(OC)c1OC | -20% |
| O=C(NC(=S)NC1CCSC1=O)c1ccccc1F (stereo not drawn) | -2.85% |
| N#Cc1nc(/C=C/c2ccc(F)cc2)oc1NC1CCCCC1 | -16.7% |
| Cc1ccc(NC(=O)CSc2nnc3[nH]c(=O)cc(C)n23)cc1Cl | -38.5% |
| Cc1ccccc1NC(=O)COC(=O)c1cc(C)n(C2CC2)c1C | -2.16% |
| CCOC(=O)c1ccc(NC(=O)c2c(NCc3cccc(OC)c3)sc3c2CCC3)cc1 | -1.86% |
| O=C(NCc1ccncc1)c1cccc(NS(=O)(=O)c2ccc(F)c(F)c2)c1 | -101% (active) |
| Cc1ccc(NC(=O)c2ccc(CN3CC(=O)N4CCCCC4C3=O)cc2)c(Cl)c1 (stereo not drawn) | 48% |
| Cc1ccc2cccc(NC(=O)C(C)Oc3ccc(C)c(C)c3)c2n1 (stereo not drawn) | -3.68% |
| CCCN1CN=C(NS(=O)(=O)c2ccc(NC(C)=O)cc2)NC1 | -18.1% |
| Cc1ccc(CN2CCCn3nc(C(=O)NCc4ccccc4Cl)cc3C2=O)cc1 | -16.2% |
| COc1ccc(S(=O)(=O)N2CCOCC2)cc1NC(=O)CSc1ncnc2ccccc12 | -109% (active) |
